From PubChem BioAssay AID488969 (Vanderbilt High Throughput Screening Facility, 2010)
Over roughly 110,000 compounds, “z-score” has its median near -0.1; the highest 2% begin near 2. This excerpt belongs to a sample that is enriched for the highest values. Activity calls are given as the source filed them.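 Rule for the calls: active = z-score in the third read window above 3 or below -3; inactive = the rest.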

target: Metabotropic glutamate receptor 8 (Rattus norvegicus) (UniProt P70579); test: mGluR8 Gi/Go-coupled signaling modulation – cell-based, rat, thallium flux, HTS, primary screen (AID 488969); settings: HEK293 rat mGluR8, GIRK (G protein-gated inwardly rectifying potassium channel) thallium flux, FluoZin2; at 10 µM; stronger effect = higher value; submaximal glutamate (EC20) added with thallium
Sequence (P70579 whole entry, looked up): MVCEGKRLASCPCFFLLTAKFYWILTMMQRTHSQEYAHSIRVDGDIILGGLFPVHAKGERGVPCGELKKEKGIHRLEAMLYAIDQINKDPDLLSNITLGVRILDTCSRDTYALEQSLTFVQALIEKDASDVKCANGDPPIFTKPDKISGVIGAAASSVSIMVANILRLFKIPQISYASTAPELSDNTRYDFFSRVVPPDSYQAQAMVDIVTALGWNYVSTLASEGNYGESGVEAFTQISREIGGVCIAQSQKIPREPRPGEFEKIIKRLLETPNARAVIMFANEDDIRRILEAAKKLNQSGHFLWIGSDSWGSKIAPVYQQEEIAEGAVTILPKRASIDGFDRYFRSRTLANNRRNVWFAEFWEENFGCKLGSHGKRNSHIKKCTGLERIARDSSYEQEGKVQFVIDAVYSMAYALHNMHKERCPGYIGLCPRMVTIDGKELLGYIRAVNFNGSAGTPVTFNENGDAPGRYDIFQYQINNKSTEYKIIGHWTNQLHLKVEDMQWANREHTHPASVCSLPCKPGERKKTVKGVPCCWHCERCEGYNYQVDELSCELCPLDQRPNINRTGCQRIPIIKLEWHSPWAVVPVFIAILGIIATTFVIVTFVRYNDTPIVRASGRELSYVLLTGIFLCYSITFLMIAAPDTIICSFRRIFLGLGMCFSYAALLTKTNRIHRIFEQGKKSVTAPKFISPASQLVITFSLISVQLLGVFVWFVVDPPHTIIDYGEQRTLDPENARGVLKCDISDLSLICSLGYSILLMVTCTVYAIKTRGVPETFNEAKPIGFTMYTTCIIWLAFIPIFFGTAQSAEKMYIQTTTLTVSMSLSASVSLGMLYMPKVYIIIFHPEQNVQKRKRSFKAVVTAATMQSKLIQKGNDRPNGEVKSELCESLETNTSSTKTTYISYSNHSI

Structure (SMILES)	z-score
O=C1c2ccccc2CC1(Cc1ccccc1)Cc1ccccc1	-0.201
CC(=O)n1cc(Nc2ccccc2C(=O)O)c2ccccc21	-1.18
CCCCC(=O)Nc1ccc(C(=O)Nc2nc(CC(=O)OCC)cs2)cc1	-0.728
CCOC(=O)C1(C(=O)OCC)CC1c1ccccc1 (stereo not given)	-0.0513
CCN(c1ccccc1)S(=O)(=O)c1ccc(NC(=S)NC(=O)c2cccs2)cc1	2.75
CCCCCCn1ccc(=N)cc1	0.937
CCCCCNCc1ccc(Br)cc1	-0.224
CCOC(=O)c1ccc(NC(=S)NC(=O)COc2ccccc2)cc1	3.05 (active)
COc1ccc(CNCCC(c2ccccc2)c2ccc3c(c2)OCO3)cc1 (stereo not given)	2.28
COc1ccc(S(=O)(=O)NCCC(=O)NC2CCCCCCC2)cc1	3.82 (active)
COc1ccc(OCC(=O)NC(=S)N2CCCc3ccccc32)cc1	1.72
O=C(NCC(=O)N(Cc1cccs1)C(C(=O)NC1CCCCC1)c1ccco1)c1ccco1 (stereo not given)	2.96
O=C(CSc1nnc(NC2CCCCC2)s1)NN1C(=O)NC2(CCCCC2)C1=O	0.151
O=C(Nc1nnc(-c2ccccc2)o1)c1cc(Cl)sc1Cl	11.3 (active)
CNC(=O)CCCc1nc(-c2ccccc2Cl)no1	0.0193
O=C(Cc1cccs1)Nc1nnc(Cc2ccccc2)s1	-0.0843
COc1ccc(OCCC(=O)OCC(=O)NCc2ccccc2)cc1	-0.332
CCc1ccc(/C=N/NC(=S)NCCc2ccccc2)cc1	0.0899
CC(CCc1ccccc1)NC(=O)Cc1ccc([N+](=O)[O-])cc1 (stereo not given)	-1.51
CCc1ccc(N=c2c([N+](=O)[O-])nn(-c3ccccc3)n2O)cc1	-0.133
CCCCn1c(S(=O)(=O)O)nc2ccccc21	-0.0451
COc1cc(/C=C2\SC(=S)N(Nc3ncc(C(F)(F)F)cc3Cl)C2=O)ccc1O	1.29
COc1ccc(Br)cc1CNC(=O)C1CCN(S(=O)(=O)N2CCCCC2)CC1	-0.52
Fc1cccc2sc(Nc3nnc(-c4ccccc4)o3)nc12	17.1 (active)

Structure (SMILES)	z-score
CCCCOC(=O)Nc1ccc(S(=O)(=O)Nc2ccc([N+](=O)[O-])cc2)cc1	0.51
Cc1cccc(NC(=O)CSc2nnc([C@@H]3CCCN3C(=O)OC(C)(C)C)o2)c1C	1.54
O=[N+]([O-])c1cccc(-c2nnc(-c3ccc4c(c3)OCO4)o2)c1	-0.286
CC(C)NS(=O)(=O)c1ccc(CCC(=O)Nc2ccc3c(c2)OCO3)cc1	-0.224
CCOC(=O)c1c(-c2ccccc2)csc1NC(=O)c1nn(CC)cc1Br	-0.101
C=CCOc1cccc(C2/C(=C(/O)c3ccc(Cl)cc3)C(=O)C(=O)N2CCN2CCOCC2)c1 (stereo not given)	-0.349
Cc1ccc(C(=O)Nc2nc(-c3cccnc3)cs2)o1	-0.0733
COc1ccccc1NC(=O)c1ccc(COc2ccc3c(c2)CCC3)cc1	-0.228
CC(C)CCOP(=O)(c1ccccc1)c1ccccc1	-2.77
CCC(Sc1ncnc2sc(C)c(C)c12)C(=O)OC (stereo not given)	-0.469
c1ccc(-n2c(SCc3nc(-c4cccs4)no3)nnc2-c2ccco2)cc1	-1.55
COc1cccc(CNS(=O)(=O)c2cc(Br)cc3c2N(C(C)=O)C(C)C3)c1 (stereo not given)	0.241
Cc1cc(-c2ccccc2)c(C#N)c(=S)[nH]1	0.152
Cc1cccc2cc(C(c3nnnn3C(C)(C)C)N3CCN(C(=O)c4ccco4)CC3)c(=O)[nH]c12 (stereo not given)	0.516
C=CCn1c(=S)[nH]c2nc3c(cc2c1=O)CCCC3	4.15 (active)
COc1ccc(-c2nnc(NC(=O)c3ccc(S(=O)(=O)N4CCc5ccccc5C4)cc3)o2)cc1	9.68 (active)
CCn1c(SCC(=O)NC(=O)NCc2ccco2)nc2sc(C)c(C)c2c1=O	3.05 (active)
CCOC(=O)C1=C(C)N(C)C(=O)NC1c1ccc(C)s1 (stereo not given)	-0.0391
CC1CCN(c2cc(N3CCOCC3)c(F)cc2[N+](=O)[O-])CC1	-0.674
CCN(CC)CC(O)COc1ccc2c(c1)OCO2 (stereo not given)	-0.199
Clc1ccc(CNCCC2=CCCCC2)cc1	2.27
CCS(=O)CCSC(=N)N (stereo not given)	-0.0992
CCOC(=O)c1[nH]c(C)c(C(=O)NC2CCCCC2)c1C	3.27 (active)
COc1ccc(OC)c(C2C3=C(CCCC3=O)NC3=C2C(=O)CCC3)c1	-0.586

Structure (SMILES)	z-score
O=C(NCC(=O)N(Cc1ccco1)C(C(=O)NC1CCCCC1)c1cccnc1)c1ccco1 (stereo not given)	0.556
S=c1[nH]nc(-c2ccncc2)n1Cc1ccccc1	1.42
COc1ccc(CNC(=S)Nc2cccc(C)c2C)cc1	-0.341
Cc1ccc(NC(=O)c2nccnc2C(=O)O)cc1C	-0.208
COc1ccc(C(=O)NC(=O)N2CCCCC2)cc1	0.975
Cc1cc2n(n1)C(c1cn(-c3ccccc3)nc1C)Nc1ccccc1-2 (stereo not given)	-2.98
CCN(CC)c1ccc2cc(C(C)=O)c(=O)oc2c1	-2.23
Cc1ccc(NC(=O)CSc2nnc(-c3ccncc3)n2C)cc1C	-0.215
Cn1c(N)c(C(=O)c2ccccc2)c(=O)n(C)c1=O	-0.397
CCC(NC(=O)Cn1cnc2c(=O)n(C)c(=O)n(C)c21)c1ccccc1 (stereo not given)	0.0869
CS(=O)(=O)N(CC(=O)O)c1ccc2c(c1)OCO2	-2.86
Cc1nn(CC(=O)NCc2ccc(OC(C)C)cc2)c(=O)c2cc3occc3n12	-0.4
O=C(CN(c1ccc(Cl)cc1)S(=O)(=O)c1ccccc1)N1CCN(c2ccccc2)CC1	-0.37
COc1ccc(/C=N/n2c(=O)[nH]c3c([nH]c4ccc(C)cc43)c2=O)cc1CN1CCOCC1	-0.0345
CCCc1cc(=O)[nH]c(SCCOC(=O)c2ccccc2)n1	-0.349
CCOC(=O)c1c(CN2CCOCC2)n(-c2ccccc2)c2cc(Br)c(O)c(CN(C)C)c12	-0.781
O=c1c2[nH]c3ccccc3c2ncn1C1CCCCC1	0.256
CCOC(=O)c1c(C)[nH]c(=S)c(C#N)c1-c1ccc(Cl)cc1	3.4 (active)
CCN(CC)S(=O)(=O)c1cc(Br)c(C)cc1OC	-0.159
COc1c(F)c(F)c(C(=O)Nc2ccc3oc(-c4ccncc4)nc3c2)c(F)c1F	-0.29
COc1cc(NC(=S)Nc2cccnc2)cc(OC)c1OC	-0.192
COc1ccc2nc(N3C(=O)/C(=C/c4ccccc4)NC3=S)sc2c1	11.9 (active)
